The values that follow come from PubChem BioAssay (NCATS).

Assay [1] can be described thus: AP1 Signaling Pathway (AID 357).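 Further: ME-180 reporter cells stimulated with EGF at its EC50 level; on the % scale 0 is the no-effect control and ±100 the full control effect.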 The following applies: ME-180 AP-1-bla reporter, EGF-induced, beta-lactamase ratio, 5 h; at 7.69 µM (top of the series) unless noted. An outline of the steps:
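In this screen, ME-180 cells in Opti-MEM with 0.5% dialyzed FBS received EC50 EGF and compound titrations for 5 h. AP-1 reporter beta-lactamase was detected via CCF4 ratio, giving AC50 for positive and negative modulators.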

Assay [2] has as its target Cytochrome P450 1A2 (Homo sapiens) (UniProt P05177). In words: p450-cyp1a2 (AID 410; calls by dose curve; further: potency means the concentration at half of the fitted maximal effect;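 on activity change, negative = inhibition: -100% = full effect of reference inhibitor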). An outline of the steps:
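Read-out is luminescence from luciferin produced by CYP1A2 demethylation of Luciferin-ME (100uM, at Km). Detection reagent stopped the 60 min NADPH-dependent reaction; signals were normalized to 57 uM furafylline.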

Assay [3] can be described thus: NFAT Signaling Pathway (AID 444).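 Further: carbachol stimulus at about its EC50 of 1 µM final; on the % scale 0 is the no-effect control and ±100 the full control effect.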 The settings on record: Jurkat NFAT-bla M1, carbachol, beta-lactamase ratio, 5 h; at 7.69 µM (top of the series) unless noted. An outline of the steps:
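Read-out: CCF4 FRET ratio (460 nm/530 nm) after 1 h RT dye loading, used for %activity and AC50 from titration series. Cells: Jurkat NFAT-β-lactamase/M1 line, treated with compound plus 1 uM carbachol for 5 h, 37 °C.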

Assay [4] can be described thus: Stat Signaling Pathway (AID 446).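 Further: ME-180 cervical cancer cells given 40 pM IL-6 alongside compound; SIE-controlled beta-lactamase reporter measured as 460/530 nm FRET emission ratio; on the % scale 0 is the no-effect control and ±100 the full control effect.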 The settings on record: ME-180 (cervical carcinoma) SIE beta-lactamase reporter, IL-6 stimulated, 5 h; at 7.69 µM (top of the series) unless noted. The procedure, abridged: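 Emission at 460 and 530 nm (excitation 405 nm) reports SIE-controlled beta-lactamase in ME-180 cells. Cells received compound with 40 pM IL-6 for 5 hrs at 37 C; data scaled between 300 pM IL-6 and 125 nM JAK-inhibitor controls.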

The target in assay [5] is Glucocorticoid receptor (Homo sapiens) (UniProt P04150). Briefly: GR-GFP Redistribution (AID 450;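 active means compounds whose dose series gives a full or clear partial fitted curve of increased nuclear translocation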; further: potency means the concentration at half of the fitted maximal effect). The settings on record: U2OS GR-GFP nuclear translocation, laser cytometry, 2 h.
The target is the same in assay [6]. Briefly: GR-EFC Redistribution (AID 451; calls by dose curve; further: potency means the concentration at half of the fitted maximal effect). The following applies: CHO-K1 GR-EFC translocation, beta-gal luminescence, 2 h. The procedure, abridged:
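Translocation of GR-ED fusion to nuclear EA restores b-gal, read by luminescence after 1 h room-temperature detection. Engineered CHO-K1 biosensor cells, 1,000/well, exposed 2 h at 37 C to titrations up to 46 uM final.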

Assay [7] addresses Mitogen-activated protein kinase 10 (Mus musculus) (UniProt Q61831). In words: JNK3 AlphaScreen Assay (AID 530).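 Further: kinase came from lysate of stimulated human HepG2 cells; signal reports phosphorylation of biotinylated GST-cJun 1-79 at Ser73 with 10 µM ATP; on the % scale 0 is the no-effect control and ±100 the full control effect.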 The procedure, abridged: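 Kinase buffer: 20 mM Tris-HCl pH 7.6, 10 mM MgCl2, 1 mM DTT, 0.1 mM Na3VO4, 0.01% Tween-20; ATP 10 uM. Substrate biotin-GST-cJun(1-79), enzyme from activated HepG2 lysates. Detection by Ser73 phospho-antibody AlphaScreen.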
The target in assay [8] is 3',5'-cyclic-AMP phosphodiesterase 4B (Homo sapiens) (UniProt Q07343). In words: qHTS Assay for Inhibitors of PDE-IV (AID 607; active means well fitted activation curve with a large enough effect in the main read-out, with a control signal flat, not every such curve was filed as active; further: % of control where 0% means no effect). The procedure, abridged: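 The readout is membrane depolarisation from a cAMP-sensing CNG channel, detected with a potential dye at ex 535/em 590. Cells were HEK293-derived (endogenous PDE-IV) at 1000 cells/well, titrated up to 22.9 uM final.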

The target in assay [9] is Guanine nucleotide-binding protein G(i) subunit alpha-1 (Homo sapiens) (UniProt P63096). In words: qHTS Assay for Inhibitors of RGS12 GoLoco Motif Activity (Green Fluorophore) (AID 879; active means well fitted curve in the direction sought with a large enough effect; an effect the other way counts as inactive or inconclusive;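 further: 0% = labeled peptide with Gαi1 and full inhibition = labeled peptide alone without protein; negative values mean loss of peptide binding seen as reduced polarization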). The procedure, abridged: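 A drop in FITC polarization marked displacement of the FITC-tagged RGS12 GoLoco peptide (10 nM) from Gαi1 (50 nM). Compounds were incubated 10 min at room temperature in Tris pH 7.5 buffer containing 150 mM NaCl, 0.1 mM GDP and 0.05% NP40; unlabeled peptide titration served as control.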

Assay [10] has as its target Cytochrome P450 2D6 (Homo sapiens) (UniProt P10635). In words: qHTS Assay for Inhibitors and Substrates of Cytochrome P450 2D6 (AID 891; active means well fitted curve in the direction sought with a large enough effect; an effect the other way counts as inactive or inconclusive; further: potency means the concentration at half of the fitted maximal effect; nearly all actives have a fitted effect of over 60% in size). The procedure, abridged:
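Luminescent read-out of luciferin formed by 5 nM human CYP2D6 demethylating 30 uM Luciferin-ME EGE (Km level) over 60 min at room temperature after NADPH regeneration addition. Data normalized to full inhibition by 1.43 uM quinidine.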

Assay [11] in a line: qHTS Assay for Identification of Small Molecule Agonists for Thrombopoietin (TPO) Signaling Pathway (AID 917; active means well fitted curve in the direction sought with a large enough effect; an effect the other way counts as inactive or inconclusive; further: on the % scale 0 is the no-effect control and ±100 the full control effect). An outline of the steps: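 Quantitative HTS for pathway activators: compounds were pin-transferred onto IL-3-starved Ba/F3 cells expressing human TPO receptor, TPO was added at its EC50 (26 pM final), and after 24 hrs at 37 C reporter luciferase was measured.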
Assay [12] deals with Muscarinic acetylcholine receptor M1 (Rattus norvegicus) (UniProt P08482). In words: qHTS Assay for Antagonists of Acetylcholine Muscarinic M1 Receptor: Measurement of IP-One Response (AID 944; active means well fitted curve in the direction sought with a large enough effect; an effect the other way counts as inactive or inconclusive; further: nearly all actives have a fitted effect of over 75% in size). The procedure, abridged: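 Antagonism was measured as loss of carbachol-driven (EC80) IP1 accumulation in CHO cells carrying rat M1, using a homogeneous IP-One TR-FRET kit read at 620 and 665 nm.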

The target of assay [13] is Pyruvate kinase (Leishmania mexicana) (UniProt Q27686). Briefly: qHTS Validation Assay for Inhibitors of Leishmania Mexicana Pyruvate Kinase (AID 945; active means well fitted curve in the direction sought with a large enough effect; an effect the other way counts as inactive or inconclusive;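 further: 0% = DMSO only neutral control wells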). The procedure, abridged:
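Substrate mix (0.5 mM PEP, 0.1 mM ADP, 7 mM MgCl2, 50 mM KCl, pH 7.2 imidazole) received compound by pin tool, then 0.2 nM LmPYK E451W. After 1 h at room temperature, PKLight was added and luminescence measured.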

Assay [14] deals with Pyruvate kinase PKM (Homo sapiens) (UniProt P14618). Briefly: qHTS Assay for Activators of Human Muscle Pyruvate Kinase (AID 954; active means well fitted curve in the direction sought with a large enough effect, not every such curve was filed as active;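 further: 0% = uninhibited enzyme and -100% = no enzyme or full thiadiazolimine inhibition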). An outline of the steps: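 PKM2, human, >95% pure, 0.1 nM; PEP 0.5 mM (Km), ADP 0.1 mM; 50 mM imidazole pH 7.2, 50 mM KCl, 0.01% Tween 20, 0.05% BSA; 1 h RT; luciferase luminescence readout.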
Assay [15] deals with Alpha-galactosidase A (Homo sapiens) (UniProt P06280). In words: Counterscreen for Glucocerebrosidase Inhibitors: qHTS Assay for Human alpha-Galactosidase at pH 4.5 (AID 992; active means well fitted curve in the direction sought with a large enough effect; an effect the other way counts as inactive or inconclusive; further: 0% is about no effect). An outline of the steps:
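Fluorogenic 4-MU alpha-D-galactoside (80 uM) hydrolysis, 2 nM enzyme, pH 4.5 citrate buffer + 0.005% Tween-20; 20 min RT; NaOH/glycine pH 10 stop; Ex365/Em440. Compounds titrated 0.7 nM–77 uM; Hill-equation AC50.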

Assay [16] has as its target alpha-glucosidase (Oryza sativa, rice) (UniProt Q653V4). In words: Counterscreen for Glucocerebrosidase Inhibitors: qHTS Assay for Rice alpha-Glucosidase at pH 5.0 (AID 997; active means well fitted curve in the direction sought with a large enough effect; an effect the other way counts as inactive or inconclusive;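 further: 0% = full activity with enzyme and -100% = basal without enzyme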). An outline of the steps:
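Endpoint fluorogenic assay at pH 5.0: compounds (0.7 nM to 77 uM) titrated against 4 nM rice enzyme and 400 uM 4-MU-alpha-glucoside for 20 min at room temperature; NaOH/glycine stop, read ex 365/em 440 nm, Hill-fitted AC50.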

Assay [17] has as its target Alpha-galactosidase (Coffea arabica) (UniProt Q42656). In words: Counterscreen for Glucocerebrosidase Inhibitors: qHTS Assay for Coffee Bean alpha-Galactosidase at pH 5.9 (AID 998; active means well fitted curve in the direction sought with a large enough effect; an effect the other way counts as inactive or inconclusive;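 further: plate controls were uninhibited enzyme for no effect and no-enzyme basal signal for full effect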). An outline of the steps: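 Fluorogenic 4-MU substrate hydrolysis, 80 uM substrate and 2 nM coffee bean alpha-galactosidase, pH 5.9 citrate buffer, 20 min at room temperature, then NaOH/glycine stop. Titration 0.7 nM–77 uM, normalized to no-enzyme and enzyme controls, AC50 via Hill equation.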

Unmarked numbers belong to inactive results. Inconclusive results are not listed. The source made the active and inactive calls. Unless noted, the call rests on the fitted dose curve; in most records, active means well fitted curve in either direction with a large enough effect (not every such curve was filed as active); inconclusive means small, poorly fitted or top-dose-only effect, or another doubt; inactive means flat fitted curve, though single readings scatter.

Sequence of Pyruvate kinase PKM (Homo sapiens) (P14618 whole entry, looked up): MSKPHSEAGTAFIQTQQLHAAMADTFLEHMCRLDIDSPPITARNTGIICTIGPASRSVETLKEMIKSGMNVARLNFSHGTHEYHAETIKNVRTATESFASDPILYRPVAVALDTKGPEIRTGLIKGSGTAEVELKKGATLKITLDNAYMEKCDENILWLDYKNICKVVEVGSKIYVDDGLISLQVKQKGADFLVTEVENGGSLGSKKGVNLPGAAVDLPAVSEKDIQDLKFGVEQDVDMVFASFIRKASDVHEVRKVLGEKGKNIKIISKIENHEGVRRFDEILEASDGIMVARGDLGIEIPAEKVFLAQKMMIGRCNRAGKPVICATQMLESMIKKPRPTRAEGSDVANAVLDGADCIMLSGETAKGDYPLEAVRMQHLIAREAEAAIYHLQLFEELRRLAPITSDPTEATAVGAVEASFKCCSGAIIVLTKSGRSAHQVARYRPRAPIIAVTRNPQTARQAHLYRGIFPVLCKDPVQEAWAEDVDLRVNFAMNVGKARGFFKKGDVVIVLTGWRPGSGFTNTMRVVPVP
Sequence of Muscarinic acetylcholine receptor M1 (Rattus norvegicus) (P08482 whole entry, looked up): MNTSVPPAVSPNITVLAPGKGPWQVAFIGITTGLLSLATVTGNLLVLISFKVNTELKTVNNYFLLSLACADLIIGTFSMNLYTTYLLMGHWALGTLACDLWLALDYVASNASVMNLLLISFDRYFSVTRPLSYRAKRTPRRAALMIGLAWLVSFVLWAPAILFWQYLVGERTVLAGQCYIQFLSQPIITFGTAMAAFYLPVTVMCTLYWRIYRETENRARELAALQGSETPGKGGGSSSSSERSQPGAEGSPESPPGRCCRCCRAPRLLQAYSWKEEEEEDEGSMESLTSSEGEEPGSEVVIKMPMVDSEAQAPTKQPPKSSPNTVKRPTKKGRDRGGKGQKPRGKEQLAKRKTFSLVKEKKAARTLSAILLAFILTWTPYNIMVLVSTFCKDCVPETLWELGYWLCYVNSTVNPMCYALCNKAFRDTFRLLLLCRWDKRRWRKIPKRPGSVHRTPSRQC
Sequence of Pyruvate kinase (Leishmania mexicana) (Q27686 2-499 E452W): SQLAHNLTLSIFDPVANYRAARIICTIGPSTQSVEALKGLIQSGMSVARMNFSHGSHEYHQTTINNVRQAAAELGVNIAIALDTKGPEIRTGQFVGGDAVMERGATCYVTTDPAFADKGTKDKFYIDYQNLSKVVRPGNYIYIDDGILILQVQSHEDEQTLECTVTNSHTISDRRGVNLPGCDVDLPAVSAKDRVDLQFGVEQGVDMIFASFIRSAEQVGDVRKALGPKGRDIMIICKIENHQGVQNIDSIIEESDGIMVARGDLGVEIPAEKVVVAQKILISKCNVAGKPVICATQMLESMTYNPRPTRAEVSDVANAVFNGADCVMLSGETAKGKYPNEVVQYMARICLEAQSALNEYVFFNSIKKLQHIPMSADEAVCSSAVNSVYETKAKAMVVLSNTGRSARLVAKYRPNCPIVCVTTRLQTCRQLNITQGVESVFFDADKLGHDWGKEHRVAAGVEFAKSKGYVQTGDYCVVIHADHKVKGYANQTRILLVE
Sequence of 3',5'-cyclic-AMP phosphodiesterase 4B (Homo sapiens) (Q07343 whole entry, looked up): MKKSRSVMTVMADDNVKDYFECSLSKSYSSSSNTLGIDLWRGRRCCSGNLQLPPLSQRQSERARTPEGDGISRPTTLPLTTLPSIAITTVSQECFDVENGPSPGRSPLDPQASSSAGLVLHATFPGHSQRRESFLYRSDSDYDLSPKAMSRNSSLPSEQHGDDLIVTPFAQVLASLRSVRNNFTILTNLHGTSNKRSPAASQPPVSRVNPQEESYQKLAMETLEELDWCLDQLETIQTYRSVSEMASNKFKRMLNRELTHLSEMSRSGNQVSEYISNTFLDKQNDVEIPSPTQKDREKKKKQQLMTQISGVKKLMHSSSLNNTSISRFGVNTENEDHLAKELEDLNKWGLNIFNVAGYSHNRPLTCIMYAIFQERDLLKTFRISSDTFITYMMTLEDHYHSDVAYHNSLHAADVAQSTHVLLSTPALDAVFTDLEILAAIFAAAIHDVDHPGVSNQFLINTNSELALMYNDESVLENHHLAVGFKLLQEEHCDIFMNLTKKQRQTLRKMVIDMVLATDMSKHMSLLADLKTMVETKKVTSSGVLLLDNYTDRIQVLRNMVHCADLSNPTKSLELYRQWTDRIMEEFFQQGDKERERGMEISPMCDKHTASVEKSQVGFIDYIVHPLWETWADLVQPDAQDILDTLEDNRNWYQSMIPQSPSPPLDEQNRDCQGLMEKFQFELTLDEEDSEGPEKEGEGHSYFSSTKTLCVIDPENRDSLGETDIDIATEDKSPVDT
Sequence of Alpha-galactosidase (Coffea arabica) (Q42656 whole entry, looked up): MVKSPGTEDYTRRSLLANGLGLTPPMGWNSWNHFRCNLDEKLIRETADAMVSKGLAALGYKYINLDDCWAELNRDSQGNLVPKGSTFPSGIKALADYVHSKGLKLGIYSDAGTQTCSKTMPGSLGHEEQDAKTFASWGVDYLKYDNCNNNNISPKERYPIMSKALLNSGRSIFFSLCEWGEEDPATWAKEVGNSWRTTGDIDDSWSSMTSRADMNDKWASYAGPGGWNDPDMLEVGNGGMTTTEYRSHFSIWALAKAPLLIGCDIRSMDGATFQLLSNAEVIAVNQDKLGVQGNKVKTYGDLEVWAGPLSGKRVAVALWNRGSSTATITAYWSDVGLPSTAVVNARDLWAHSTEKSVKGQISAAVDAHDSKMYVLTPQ
Sequence of Alpha-galactosidase A (Homo sapiens) (P06280 whole entry, looked up): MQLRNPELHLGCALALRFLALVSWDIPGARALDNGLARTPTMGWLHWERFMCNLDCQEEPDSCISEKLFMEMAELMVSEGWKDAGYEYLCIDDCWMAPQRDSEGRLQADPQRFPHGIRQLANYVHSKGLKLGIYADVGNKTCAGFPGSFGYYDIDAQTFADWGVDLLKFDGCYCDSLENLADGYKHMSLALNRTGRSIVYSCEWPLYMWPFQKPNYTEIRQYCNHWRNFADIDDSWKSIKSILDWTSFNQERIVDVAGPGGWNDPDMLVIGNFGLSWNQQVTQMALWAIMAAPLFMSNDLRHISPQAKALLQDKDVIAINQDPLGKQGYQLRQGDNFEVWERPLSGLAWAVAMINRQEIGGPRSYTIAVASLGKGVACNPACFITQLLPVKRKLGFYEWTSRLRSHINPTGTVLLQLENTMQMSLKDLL
Sequence of Cytochrome P450 1A2 (Homo sapiens) (P05177 whole entry, looked up): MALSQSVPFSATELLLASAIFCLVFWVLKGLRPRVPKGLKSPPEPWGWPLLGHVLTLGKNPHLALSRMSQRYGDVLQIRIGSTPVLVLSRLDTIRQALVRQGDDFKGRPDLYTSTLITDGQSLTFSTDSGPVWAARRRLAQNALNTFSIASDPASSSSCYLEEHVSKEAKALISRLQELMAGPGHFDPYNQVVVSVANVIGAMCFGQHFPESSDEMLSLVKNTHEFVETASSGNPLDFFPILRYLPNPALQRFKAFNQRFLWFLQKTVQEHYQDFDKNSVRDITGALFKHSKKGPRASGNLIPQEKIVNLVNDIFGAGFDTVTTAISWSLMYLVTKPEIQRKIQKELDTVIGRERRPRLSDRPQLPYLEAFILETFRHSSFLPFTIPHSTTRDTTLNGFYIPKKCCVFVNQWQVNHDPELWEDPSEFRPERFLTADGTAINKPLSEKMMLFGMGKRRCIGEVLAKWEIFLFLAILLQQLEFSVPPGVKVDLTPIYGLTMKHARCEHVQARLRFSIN
Sequence of Glucocorticoid receptor (Homo sapiens) (P04150 whole entry, looked up): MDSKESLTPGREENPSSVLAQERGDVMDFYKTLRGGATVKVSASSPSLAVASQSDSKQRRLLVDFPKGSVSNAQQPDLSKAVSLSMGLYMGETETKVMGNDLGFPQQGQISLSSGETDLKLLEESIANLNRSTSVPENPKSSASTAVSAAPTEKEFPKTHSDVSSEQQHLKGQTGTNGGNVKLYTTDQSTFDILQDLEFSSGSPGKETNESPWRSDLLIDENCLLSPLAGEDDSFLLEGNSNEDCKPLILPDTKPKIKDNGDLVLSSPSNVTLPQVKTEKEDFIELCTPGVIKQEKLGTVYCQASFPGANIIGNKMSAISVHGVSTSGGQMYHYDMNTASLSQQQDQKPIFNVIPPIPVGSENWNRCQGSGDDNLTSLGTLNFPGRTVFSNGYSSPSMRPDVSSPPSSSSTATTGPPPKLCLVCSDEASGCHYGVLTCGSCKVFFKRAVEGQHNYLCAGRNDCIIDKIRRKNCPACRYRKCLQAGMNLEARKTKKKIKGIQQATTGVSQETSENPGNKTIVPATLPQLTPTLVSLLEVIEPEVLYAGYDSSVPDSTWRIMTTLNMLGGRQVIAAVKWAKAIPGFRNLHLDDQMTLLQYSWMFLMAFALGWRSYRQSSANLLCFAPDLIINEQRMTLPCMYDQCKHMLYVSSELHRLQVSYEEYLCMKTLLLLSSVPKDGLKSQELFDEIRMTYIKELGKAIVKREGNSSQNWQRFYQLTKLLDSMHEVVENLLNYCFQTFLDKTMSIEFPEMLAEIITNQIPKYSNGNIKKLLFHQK
Sequence of Guanine nucleotide-binding protein G(i) subunit alpha-1 (Homo sapiens) (P63096 whole entry, looked up): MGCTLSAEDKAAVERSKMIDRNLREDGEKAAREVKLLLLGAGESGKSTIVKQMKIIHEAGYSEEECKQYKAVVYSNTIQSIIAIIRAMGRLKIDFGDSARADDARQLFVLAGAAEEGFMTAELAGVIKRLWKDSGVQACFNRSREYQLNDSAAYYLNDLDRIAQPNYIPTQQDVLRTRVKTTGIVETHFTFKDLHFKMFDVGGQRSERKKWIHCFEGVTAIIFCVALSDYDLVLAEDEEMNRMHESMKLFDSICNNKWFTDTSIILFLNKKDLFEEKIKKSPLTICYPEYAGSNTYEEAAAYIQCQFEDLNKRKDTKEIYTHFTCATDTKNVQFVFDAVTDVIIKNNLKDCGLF

Regarding `COc1ccc2c(c1)[C@]13CCCC[C@@H]1[C@H](C2)NCC3`, the activity change, negative = inhibition was 15.6% [at 38 µM] in assay [1] and 4.42% [at 38 µM] in assay [3]. Further, the Potency result in [2], in [7] and in [12] was “inactive” throughout. Moreover, in assay [4], the activity, negative = inhibition is -11.2% [at 38 µM]. Besides, the Potency in [5] is above 46 µM; in assay [6], above 46 µM; in assay [10], 6.31 µM (active). The call in assay [8], in assay [9], in assay [11], in [13], in assay [14] and in assay [15] was inactive. In addition, the compound was called inactive in [16] and in assay [17].
Take `COc1ccc2c(c1O)-c1cccc3c1[C@H](C2)N(C)CC3`: the activity change, negative = inhibition in assay [1] was -2.14% [at 38 µM]; in [3] it was -9.88% [at 38 µM]. Besides, the Potency was 3.98 µM (active) in assay [2], above 46 µM in assay [5] and above 46 µM in assay [6]. Further, in assay [4], the activity, negative = inhibition was 28.1% [at 38 µM]. In addition, the Potency entry in assay [7] and in assay [12] was “inactive” in each case. The compound was classed as inactive in assay [8], in assay [9], in assay [11], in assay [13], in assay [14] and in assay [15]. In addition, the result in [16] and in assay [17] was inactive.
As for `CC1=NN(c2ccc(S(=O)(=O)O)cc2C)C(=[OH+])[C@H]1N=Nc1cc(S(=O)(=O)O)ccc1C(=O)O.O.[Cr]`, the activity change, negative = inhibition in assay [1] was -5.8%; in [3], 12.1%; in assay [7], -0.77% [at 11.4 µM]. The Potency result in [2] is “inactive”. For the same compound, in assay [4], the activity, negative = inhibition was 7.29%. The results for the Potency in assay [5] and in assay [6] were above 46 µM and above 9.22 µM, respectively. Also, the compound was called inactive in assay [8].
With `c1ccc(CCN2CCOCC2)nc1`, the activity change, negative = inhibition was -2.6% in assay [1], -3% [at 2.29 µM] in assay [2], 11.7% in assay [3] and 1.44% [at 11.4 µM] in [7]. For the same compound, the activity, negative = inhibition in [4] is 4.66%. Moreover, the results for the Potency in [5] and in assay [6] were above 46 µM and above 9.22 µM, respectively. Moreover, the outcome in [8] was inactive.
With `CN1C[C@@H](CS(=O)(=O)N(C)C)C[C@H]2c3cccc4c3c(cn4C)C[C@@H]21`, the figures for the activity change, negative = inhibition in [1] and in assay [3] were 2.96% [at 38 µM] and 4.13% [at 38 µM], respectively. Also, the Potency in [2] is 25.1 µM (active); in assay [5], above 46 µM; in [6], above 46 µM; in assay [10] it was 3.98 µM (active). Further, in assay [4], the activity, negative = inhibition is -10.8% [at 38 µM]. In addition, the Potency entry in assay [7] and in assay [12] was “inactive” each time. Also, the compound was called inactive in [8], in assay [11], in [13], in assay [14], in [15] and in [16]. The compound was classed as inactive in assay [17].
`C[C@@H](Cc1ccc(Cl)cc1Cl)NO`: the activity change, negative = inhibition is 3.86% in assay [1], -11.6% in assay [3] and 2.58% [at 11.4 µM] in [7]. Also, the Potency in assay [2] was 0.251 µM (active); in [5] it was above 46 µM; in [6] it was above 9.22 µM. Besides, the activity, negative = inhibition in [4] was -0.402%. Also, in assay [8], the call was inactive.
